Records with an inconclusive call do not appear. A number with no mark means an inactive call. Calls of active or inactive are those of the source. The call rests on the fitted dose curve; in most records, active means well fitted activation curve with a large enough effect in the repeat runs; inconclusive means weak or mixed curves; inactive means flat fitted curve, though single readings scatter.
Experiment: A CellTox Green Cytotoxicity Assay to monitor cytotoxicity in HepG2 cells - 16 hour (AID 1224876); further: nearly all actives have a fitted effect of over 45% in size
Conditions: CellTox Green fluorescence; series mostly up to 76.8 µM; cytotoxicity increase: at the top concentration
Excerpt: National Center for Advancing Translational Sciences [NCATS]
NIH Chemical Genomics Center [NCGC]
U.S. Environmental Protection Agency [EPA]
National Institutes of Environmental Health Sciences [NIEHS]
National Toxicology Program [NTP]
Cell-based models are critical for drug discovery. Determining the natural cytotoxic effects resulting from test compounds is an essential research activity. A CellTox Green Cytotoxicity Assay to monitor cytotoxicity in real time of continues cell culture during 40 hours of the compound treatment was used to screen Tox21 10K library compounds in HepG2 cells. CellTox Green Cytotoxicity Assay is a nonlytic, homogeneous, biofluorescent method to measure cytotoxicity in cell culture after experimental manipulation. The assay system uses a proprietary asymmetric cyanine dye that is excluded from viable cells but preferentially stains the dead cell's DNA. […] Viable cells produce no appreciable increases in fluorescence. Therefore, the fluorescence signal produced by the binding interaction with dead cell DNA is proportional to cytotoxicity.
The mixture of HepG2 cell suspension and reagents were dispensed at 600cells/6 ul/well in 1536-well tissue culture treated black solid bottom plates using a Multidrop dispenser. After the assay plates were incubated at a 37 C/5% CO2 incubator for 5 hours, 23 nL of compounds dissolved in DMSO, positive and negative controls was transferred to the assay plate by a pintool work station. The plates were incubated at 37 C for 40 hours. The fluorescence intensity were measured at 0h, 8h, 16h, 24h, 32h and 40h time points using ViewLux plate reader during compound treatment.
On the % scale 0 is the no-effect control and ±100 the full control effect.

SMILES | cytotoxicity increase | Potency
NC(=O)OCCCc1ccccc1 | -1.49% [at 35.3 µM] | 
O=C(Cl)OCc1ccccc1 | -5.61% | 
[P]#[In] | -4.39% | 
CCCC(C)(COC(N)=O)COC(N)=O | 0.0312% | 
C[C@H](N)C(=O)c1ccccc1 | 1.59% | 
CCN(CC)C1CCCCC1 | -1.61% | 
COc1ccc2c(C(=O)c3ccc(Cl)cc3)c(C)n(CC(=O)O)c2c1 | -17.6% [at 35.3 µM] | 
CN(CCO)CCO | -0.123% | 
CCOP(=S)(OCC)Oc1ccc(Cl)cc1Cl | 6.68% | 
CCCOC(=O)c1cncn1C(C)c1ccccc1 (stereo not given) | -0.741% [at 35.3 µM] | 
C=CC1(C)OC(=O)N(c2cc(Cl)cc(Cl)c2)C1=O (stereo not given) |  | inactive
CNC(=O)NC(O)C(Cl)(Cl)Cl (stereo not given) | 19.9% [at 35.3 µM] | 
S=C=S | 9.54% | 
O=c1[nH]c2ccccc2n1C1CCNCC1 | 9.41% [at 35.3 µM] | 
CCC(C)(C#N)N=NC(C)(C#N)CC (stereo not given) | -23.6% | 
CC(=NC#N)N(C)Cc1ccc(Cl)nc1 | -7.73% | 
Cn1c(CCCC(=O)O)nc2cc(N(CCCl)CCCl)ccc21 | -12% [at 35.3 µM] | 
ClC1=C(Cl)C2(Cl)C(CBr)CC1(Cl)C2(Cl)Cl (stereo not given) | -14.1% [at 35.3 µM] | 
C=C(C)[C@H]1CN[C@H](C(=O)O)[C@H]1CC(=O)O | 2.25% [at 35.3 µM] | 
N[C@@H](Cc1ccc(Oc2cc(I)c(O)c(I)c2)c(I)c1)C(=O)O | 0.499% [at 35.3 µM] | 

SMILES | cytotoxicity increase | Potency
O=C(Cl)C(Cl)Cl | -2.99% | 
C=CCC1(C(C)CC)C(=O)NC(=O)NC1=O (stereo not given) | 1.49% [at 35.3 µM] | 
CCCCCCCCBr | -14.5% | 
CCC1(c2cccc(O)c2)CCCCN(C)C1 (stereo not given) | -1.15% [at 35.3 µM] | 
C(COCC1CO1)OCC1CO1 (stereo not given) | 6.4% | 
Nc1c(Cl)c(F)nc(OCC(=O)O)c1Cl | -1.26% | 
C=C(Cl)CSC(=S)N(CC)CC | 0.578% | 
O=C(Cl)/C=C/C(=O)Cl | -9.85% | 
CCN(CCO)CCn1c(Cc2ccccc2)nc2c1c(=O)n(C)c(=O)n2C | -7.5% [at 35.3 µM] | 
CCN[C@@H](C)Cc1ccccc1 | -21.1% | 
CCCCCCCC(=O)Cl | -0.55% | 
C[C@@H](N)[C@@H](O)c1ccccc1 | 9.13% [at 35.3 µM] | 
CCOC(=O)CC(SP(=S)(OC)OC)C(=O)OCC (stereo not given) |  | inactive
CCOC(=O)NC(C)(C)Cc1ccc(Cl)cc1 | 20.5% [at 35.3 µM] | 
Cc1ccc2cc(C)ccc2c1 | -2.68% | 
CCCCCCCCSC(=O)Oc1cc(Cl)nnc1-c1ccccc1 | -14.2% | 
CC(C)(O)C(Cl)(Cl)Cl | -1.38% [at 35.3 µM] | 
O=CCCl | -10.5% | 
CC(C)N(Cc1ccccc1)C(=O)C(C)(C)C | 17.9% | 
CC(Cl)(Cl)Cl | 1.67% | 

Source: PubChem BioAssay (Tox21)
